# In PubChem BioAssay:
# The source made the active and inactive calls.
# How the values were obtained:
# [1] = test system: Plasmodium falciparum Sir2 (PF13_0152, Sir2A); experiment: Plasmodium falciparum Sir2A binding compounds – biochemical, small-molecule microarray, 635 nm fluorescence, primary screen (AID 1098); settings: fluorescence 635 nm, higher = more signal;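 note: score merges spot fluorescence intensity with its signal-to-noise ratio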
# [2] = probe aDKK1 binding to arrayed compounds – biochemical, biotinylated probe, 635/667 nm fluorescence, primary screen (AID 1099); settings: small-molecule microarray, higher = more signal;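 note: score merges 667nm spot fluorescence with signal to noise across triplicate slides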
# [3] = probe aCHRDL2 binding to arrayed compounds – biochemical, biotinylated probe, 635/667 nm fluorescence, primary screen (AID 1100); settings: small-molecule microarray, higher = more signal
# [4] = change in splice reporter luminescence, either direction, cell-based, HEK293, spliceosome inhibition project, primary screen (AID 1101); settings: HEK293 splicing luciferase reporter, 24 h, higher = more signal, called active from +8 up or from −8 down;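 note: HEK293 cells carrying a splicing-competent luciferase reporter gene; test concentration not given here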
# [5] = target: Fibroblast growth factor 10 (Homo sapiens) (UniProt O15520); experiment: compounds binding fibroblast growth factor 10 – biochemical, small-molecule microarray, 635 nm fluorescence, primary screen (AID 1102); settings: FGF10 binding, fluorescence 635 nm, higher = more signal
# Sequence of Fibroblast growth factor 10 (Homo sapiens) (O15520 whole entry, looked up): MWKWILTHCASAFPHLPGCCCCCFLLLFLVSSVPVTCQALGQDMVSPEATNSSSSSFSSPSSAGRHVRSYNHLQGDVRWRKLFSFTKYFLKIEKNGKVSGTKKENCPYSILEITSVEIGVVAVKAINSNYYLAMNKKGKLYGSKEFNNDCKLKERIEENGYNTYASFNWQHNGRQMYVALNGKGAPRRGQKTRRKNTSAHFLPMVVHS
# [6] = test system: glycogen synthase kinase-3 (GSK3A per assay name; protocol says GSK3B); experiment: compounds binding glycogen synthase kinase-3 – biochemical, small-molecule microarray, 635 nm fluorescence, GSK3A, primary screen (AID 1103); settings: fluorescence 635 nm, higher = more signal; note: the record names both GSK3A and GSK3B
# [7] = target: Epidermal growth factor receptor (Homo sapiens) (UniProt P00533); experiment: compounds binding epidermal growth factor receptor – biochemical, small-molecule microarray, 635 nm fluorescence, primary screen (AID 1104); settings: EGFR binding, higher = more signal;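 note: score merges 667 nm emission intensity with spot signal to noise over triplicate slides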
# Sequence of Epidermal growth factor receptor (Homo sapiens) (P00533 whole entry, looked up): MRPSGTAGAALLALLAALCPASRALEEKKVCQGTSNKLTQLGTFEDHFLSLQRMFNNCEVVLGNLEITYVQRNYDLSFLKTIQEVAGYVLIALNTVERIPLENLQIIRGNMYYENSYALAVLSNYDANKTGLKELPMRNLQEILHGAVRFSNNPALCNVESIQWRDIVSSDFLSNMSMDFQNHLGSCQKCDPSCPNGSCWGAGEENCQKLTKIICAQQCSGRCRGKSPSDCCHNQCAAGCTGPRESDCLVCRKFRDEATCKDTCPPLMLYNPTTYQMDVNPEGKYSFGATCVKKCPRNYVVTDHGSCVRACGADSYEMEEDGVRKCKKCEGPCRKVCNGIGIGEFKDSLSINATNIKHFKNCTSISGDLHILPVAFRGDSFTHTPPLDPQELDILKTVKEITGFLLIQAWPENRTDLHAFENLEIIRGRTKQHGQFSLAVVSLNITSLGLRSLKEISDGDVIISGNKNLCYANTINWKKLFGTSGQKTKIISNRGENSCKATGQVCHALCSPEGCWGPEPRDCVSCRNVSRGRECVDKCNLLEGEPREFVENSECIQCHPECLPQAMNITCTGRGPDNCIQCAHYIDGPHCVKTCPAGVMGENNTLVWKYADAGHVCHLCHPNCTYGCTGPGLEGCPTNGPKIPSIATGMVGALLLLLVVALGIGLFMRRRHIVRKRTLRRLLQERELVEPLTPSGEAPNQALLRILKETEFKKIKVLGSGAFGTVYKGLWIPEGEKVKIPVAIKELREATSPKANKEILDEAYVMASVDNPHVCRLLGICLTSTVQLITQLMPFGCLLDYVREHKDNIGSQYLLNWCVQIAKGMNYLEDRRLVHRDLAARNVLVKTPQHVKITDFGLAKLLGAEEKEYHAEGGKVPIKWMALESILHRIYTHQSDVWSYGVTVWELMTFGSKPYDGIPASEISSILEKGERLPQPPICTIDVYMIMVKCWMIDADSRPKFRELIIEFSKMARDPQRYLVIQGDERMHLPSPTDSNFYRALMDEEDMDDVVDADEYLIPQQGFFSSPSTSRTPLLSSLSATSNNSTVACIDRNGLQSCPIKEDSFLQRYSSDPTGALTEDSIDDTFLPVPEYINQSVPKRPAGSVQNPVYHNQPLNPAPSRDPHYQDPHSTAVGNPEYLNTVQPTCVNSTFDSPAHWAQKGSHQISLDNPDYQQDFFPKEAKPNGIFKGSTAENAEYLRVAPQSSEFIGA
# [8] = target: Follistatin-related protein 3 (Homo sapiens) (UniProt O95633); experiment: compounds binding follistatin-related protein 3 – biochemical, small-molecule microarray, 635 nm fluorescence, primary screen (AID 1105); settings: FSTL3 binding, higher = more signal;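 note: score merges emission near 667 nm and signal to noise per printed spot across three slides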
# Sequence of Follistatin-related protein 3 (Homo sapiens) (O95633 whole entry, looked up): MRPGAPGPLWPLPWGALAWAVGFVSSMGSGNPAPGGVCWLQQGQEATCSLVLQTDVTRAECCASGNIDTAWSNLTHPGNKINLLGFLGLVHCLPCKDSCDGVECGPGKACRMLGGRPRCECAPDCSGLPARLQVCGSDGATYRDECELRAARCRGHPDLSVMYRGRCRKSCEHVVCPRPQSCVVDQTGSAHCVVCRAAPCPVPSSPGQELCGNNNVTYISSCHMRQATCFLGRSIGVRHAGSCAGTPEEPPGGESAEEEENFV
# [9] = target: Dickkopf-related protein 1 (Homo sapiens) (UniProt O94907); experiment: small molecules binding DKK1 protein – biochemical, small-molecule microarray, 635 nm fluorescence scan, primary screen (AID 1106); settings: higher = more signal;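 note: score merges emission near 667 nm with signal to noise over three replicate slides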
# Sequence of Dickkopf-related protein 1 (Homo sapiens) (O94907 whole entry, looked up): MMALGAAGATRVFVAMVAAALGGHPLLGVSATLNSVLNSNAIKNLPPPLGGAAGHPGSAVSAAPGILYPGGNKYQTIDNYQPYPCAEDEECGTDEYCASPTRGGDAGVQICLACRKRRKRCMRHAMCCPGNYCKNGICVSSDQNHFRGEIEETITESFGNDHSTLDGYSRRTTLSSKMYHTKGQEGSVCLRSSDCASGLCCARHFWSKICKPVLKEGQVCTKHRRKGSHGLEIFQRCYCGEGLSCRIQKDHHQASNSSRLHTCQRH
# [10] = test system: Inhibin beta A chain (activin A); experiment: small molecules binding activin A – biochemical, small-molecule microarray, 635 nm fluorescence scan, primary screen (AID 1107); settings: INHBA, higher = more signal;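 note: mouse activin A protein probed at 4.33 µg/mL on printed slides; score merges bound-protein fluorescence near 667 nm with spot signal-to-noise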
# [11] = test system: Human papillomavirus type 1a protein E7 (residues 44-93); experiment: small molecules binding HPV E7 44-93 – biochemical, small-molecule microarray, residues 44-93, 635 nm fluorescence, primary screen (AID 1108); settings: fluorescence 635 nm, higher = more signal;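 note: E7 fragment applied at 1 µg/mL in TBST for 1 h at 4 C; score combines spot fluorescence with its signal to noise ratio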
# [12] = hepatitis C replication reporter changes, two-sided – Huh7 cells, luciferase reporter, HCV replication inhibitor project, primary screen (AID 1109); settings: Huh7 HCV replicon luciferase reporter, 48 h; higher = more signal;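 note: huh7 hepatoma cells harbouring a luciferase neomycin HCV replicon reporter; luciferase luminescence as measure of HCV replicon replication; test concentration not given here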
# [13] = target: Left-right determination factor 2 (Homo sapiens) (UniProt O00292); experiment: small molecules binding LEFTY2 protein – biochemical, small-molecule microarray, 635 nm fluorescence scan, primary screen (AID 1110); settings: higher = more signal
# Sequence of Left-right determination factor 2 (Homo sapiens) (O00292 whole entry, looked up): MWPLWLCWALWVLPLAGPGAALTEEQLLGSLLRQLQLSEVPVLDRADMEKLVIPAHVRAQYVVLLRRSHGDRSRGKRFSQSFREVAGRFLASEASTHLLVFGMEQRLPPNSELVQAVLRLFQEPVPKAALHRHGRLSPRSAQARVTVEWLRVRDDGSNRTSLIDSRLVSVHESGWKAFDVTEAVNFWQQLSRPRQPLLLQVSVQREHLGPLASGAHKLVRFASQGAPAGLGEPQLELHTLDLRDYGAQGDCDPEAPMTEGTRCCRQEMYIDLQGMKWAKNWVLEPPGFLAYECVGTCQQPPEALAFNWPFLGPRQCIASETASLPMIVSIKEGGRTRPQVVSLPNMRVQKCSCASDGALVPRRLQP
# [14] = target: Calmodulin-1 (Homo sapiens) (UniProt P0DP23); experiment: small molecules binding calmodulin-1 with EGTA – biochemical, small-molecule microarray, Cy5-labelled CALM1, profiling panel (AID 1111); settings: Cy5-CALM1 binding fluorescence, higher = more signal;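 note: labelled calmodulin applied in Tris saline Tween buffer holding calcium plus EGTA and DTT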
# [15] = target: Calmodulin-1 (Homo sapiens) (UniProt P0DP23); experiment: small molecules binding Ca-loaded calmodulin-1 – biochemical, small-molecule microarray, Cy5-labelled CALM1, plus calcium, artefact control for SMM control-protein annotation, profiling panel (AID 1112); settings: Cy5-CALM1 binding fluorescence, higher = more signal;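 note: score merges spot fluorescence with signal to noise from triplicate slides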
# [16] = probe aWnt5a binding to arrayed compounds – biochemical, biotinylated probe, 635/667 nm fluorescence, primary screen (AID 1113); settings: small-molecule microarray, higher = more signal;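 note: score merges 667 nm fluorescence intensity with signal-to-noise per printed feature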
# [17] = probe aShh binding to arrayed compounds – biochemical, biotinylated probe, 635/667 nm fluorescence, primary screen (AID 1114); settings: small-molecule microarray, higher = more signal;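 note: probe is biotin-labelled aShh protein from a stem cell growth factor screen; measures binding of labelled protein to compounds printed on the slide; score merges feature fluorescence at 667 nm with signal-to-noise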
# [18] = probe aNog binding to arrayed compounds – biochemical, biotinylated probe, 635/667 nm fluorescence, primary screen (AID 1115); settings: small-molecule microarray, higher = more signal;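 note: probe is biotinylated aNog protein used at 0.15 µg/mL for 1 h at 4 C; z-score combines 667 nm fluorescence of each spot with its signal to noise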
# [19] = target: Torsin-1A-interacting protein 1 (Homo sapiens) (UniProt Q5JTV8); experiment: compound microarray binding of lysate hLAP1 – cell lysate, small-molecule microarray, COS7 lysate, 635/667 nm fluorescence, primary screen (AID 1116); settings: 635 nm fluorescence, higher = more signal
# Sequence of Torsin-1A-interacting protein 1 (Homo sapiens) (Q5JTV8 whole entry, looked up): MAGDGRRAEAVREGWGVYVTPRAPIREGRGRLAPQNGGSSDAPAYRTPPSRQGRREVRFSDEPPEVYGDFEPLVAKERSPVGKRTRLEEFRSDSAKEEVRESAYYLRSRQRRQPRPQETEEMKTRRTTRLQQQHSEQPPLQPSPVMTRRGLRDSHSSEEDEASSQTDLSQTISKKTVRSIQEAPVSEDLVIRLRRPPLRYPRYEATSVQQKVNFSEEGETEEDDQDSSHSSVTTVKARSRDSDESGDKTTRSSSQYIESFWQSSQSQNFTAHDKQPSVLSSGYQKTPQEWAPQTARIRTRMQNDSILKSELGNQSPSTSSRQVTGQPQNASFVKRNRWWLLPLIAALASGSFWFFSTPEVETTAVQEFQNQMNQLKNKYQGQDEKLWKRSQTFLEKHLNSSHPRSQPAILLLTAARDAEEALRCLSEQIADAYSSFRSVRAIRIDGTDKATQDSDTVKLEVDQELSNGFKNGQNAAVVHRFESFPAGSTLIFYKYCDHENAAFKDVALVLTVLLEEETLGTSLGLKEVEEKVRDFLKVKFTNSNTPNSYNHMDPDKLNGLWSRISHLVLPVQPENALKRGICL
# [20] = target: Alpha-bungarotoxin (Bungarus multicinctus) (UniProt P60615); experiment: compounds binding labelled alpha-BTX control protein – biochemical, small-molecule microarray, Alexa647 label, 635/667 nm fluorescence, artefact control for SMM control protein annotation, profiling panel (AID 1117); settings: alpha-BTX-A647 binding fluorescence, higher = more signal
# Sequence of Alpha-bungarotoxin (Bungarus multicinctus) (P60615 whole entry, looked up): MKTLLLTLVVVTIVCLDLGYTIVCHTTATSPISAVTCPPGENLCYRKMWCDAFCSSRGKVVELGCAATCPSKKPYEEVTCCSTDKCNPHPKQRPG
compound,measurement,setting,value
COC(=O)c1c2oc(c1C(=O)OC)C(=O)N[C@H](Cc1ccccc1)Cn1nncc1C1(CCCCC1)NC(=O)N[C@H](CO)CC2,composite z-score,[1],0.0465
same,composite z-score,[2],0.026
same,composite z-score,[3],-0.485
same,z-score,[4],-1.46 (inactive)
same,composite z-score,[5],0.0778
same,composite z-score,[6],0.129
same,composite z-score,[7],0.0246
same,composite z-score,[8],0.402
same,composite z-score,[9],0.452
same,composite z-score,[10],0.006
same,composite z-score,[11],0.613
same,z-score,[12],-0.398
same,composite z-score,[13],0.0801
same,composite z-score,[14],-0.16
same,composite z-score,[15],-0.661
same,composite z-score,[16],-0.0179
same,composite z-score,[17],-0.138
same,composite z-score,[18],-0.308
same,composite z-score,[19],-0.208
same,composite z-score,[20],-0.181
COCCOC(=O)N1C(=O)[C@@]2(c3cc(C#CCC(C(=O)OC)C(=O)OC)ccc31)[C@H](c1ccccc1OCCO)N1[C@H](c3ccccc3)[C@H](c3ccccc3)OC(=O)[C@H]1[C@@H]2C(=O)Nc1nc2ccccc2s1,composite z-score,[1],1.46
same,composite z-score,[2],0.514
same,composite z-score,[3],0.641
same,z-score,[4],-1.04 (inactive)
same,composite z-score,[5],1.33
same,composite z-score,[6],1.14
same,composite z-score,[7],0.692
same,composite z-score,[8],1.4
same,composite z-score,[9],0.785
same,composite z-score,[10],1.1
same,composite z-score,[11],0.678
same,z-score,[12],-1.11
same,composite z-score,[13],0.691
same,composite z-score,[14],1.29
same,composite z-score,[15],0.522
same,composite z-score,[16],-0.0134
same,composite z-score,[17],-0.0146
same,composite z-score,[18],0.185
same,composite z-score,[19],1.99
same,composite z-score,[20],2.06
